Source: publication PMC4552634, “A New Set of Chemical Starting Points with Plasmodium falciparum Transmission-Blocking Potential for Antimalarial Drug Discovery” (PLoS ONE, 2015)
About 3,200 (25%) of roughly 13,000 compounds showed an effect of 50% or more. The list shows a part of the results.

System: P. falciparum stage V gametocytes
Parameters: BacTiter-Glo ATP luminescence viability of purified stage V gametocytes in 384-well plates, per cent inhibition versus DMSO
Details: 48 h, 5 µM; inhibitor

Structure (SMILES) | % Inhibition [%]
O=C(NC1CCC(N2CCC(O)(c3ccc(F)cc3)CC2)CC1)c1cc2ccccc2[nH]1 (stereo not drawn) [TCMDC-132887] | 9.268
Cn1nc(-c2ccccc2F)c2cc(C(=O)Nc3cccnc3)sc21 [TCMDC-123581] | -8.367
CC(C)C[C@H]1c2[nH]c3ccc(Cl)cc3c2CCN1C(=O)CCc1ccccc1 [TCMDC-135179] | 1.219
O=C(N[C@H]1CCN(Cc2ccc(OCCCN3CCCCC3)cc2)C1)c1cc(Cl)cc(Cl)c1 [TCMDC-141774] | 21.94
CC1(C)N=C(N)N=C(N)N1OCOc1ccc(Cl)cc1 [TCMDC-131734] | 26.86
CC(C)CCN(Cc1cncn1Cc1cccc(C(F)(F)F)c1)C(=O)c1cncc(-c2ccccc2)c1 [TCMDC-132458] | 37.01
CCC[C@@H]([C@@H](CC(C)C)C(=O)N[C@@H](CCCN=C(N)NS(C)(=O)=O)C(=O)Nc1nccs1)N(O)C=O [TCMDC-138171] | -40.24
CCOC(=O)c1cccc(NC(=O)Nc2cccc(-c3ncc(OCCCN)c4c3nc(-c3nonc3N)n4CC)c2)c1 [TCMDC-136205] | 109.2
O=C(Nc1cccc(-c2ccc(-c3nc4ccc(F)cc4[nH]3)cc2)c1)Nc1ccc(Cl)c(Cl)c1 [TCMDC-133280] | -66.79
CCCCCCCCCN1CC[C@@H](CCCc2ccnc3ccc(O)cc23)[C@@H](CC)C1 [TCMDC-131442] | 46.81
CN1CCC[C@H]1COc1ccc(CN2CC[C@H](NC(=O)c3ccc(Cl)c(Cl)c3)C2)cc1Cl [TCMDC-140275] | -2.162
Cc1cc(N[C@@H](Cc2ccccc2)C(=O)Nc2ccccc2)nc(NCCc2ccccc2)n1 [TCMDC-134777] | 63.66
Oc1ccc(Br)cc1C(O)CNCc1ccccc1OCc1ccccc1 (stereo not drawn) [TCMDC-140564] | 21.06
Cc1[nH]c2ccccc2c(=O)c1Br [TCMDC-137427] | 12.8
Oc1ccc(CCNc2nc(NCCCOc3ccccc3-c3cccnc3)nc(N3CCNCC3)n2)cc1 [TCMDC-134137] | 19.58
Cc1[nH]c(C)c(-c2ccc(C(=O)c3ccc(Cl)cc3)cc2)c(=O)c1Br [TCMDC-137407] | 68.89
Cc1ccc(C)c(NC(=O)NC2CCN(c3ccnc(Nc4ccc(F)cc4)n3)C2)c1 (stereo not drawn) [TCMDC-133601] | -9.129
Clc1ccc2c(NCc3ccccc3)ccnc2c1 [TCMDC-125506] | -30.27
COc1cccc(C(=O)OC2=C3CCC(=O)C3(C)CCC2=O)c1 (stereo not drawn) [TCMDC-131633] | 39.81
CCc1cccc2c(C#N)cn(CC(=O)Nc3ccc(OC)cc3)c12 [TCMDC-123527] | 78.76
CCc1cn2c3c(cc(C(=O)N[C@@H](Cc4ccccc4)[C@H](O)CNCc4cccc(C)c4)cc13)N(C)S(=O)(=O)CC2 [TCMDC-135923] | 15.33

Structure (SMILES) | % Inhibition [%]
O=C(Nc1ccc(S(=O)(=O)NCCCN2CCOCC2)cc1)c1cc(-c2ccccc2)n[nH]1 [TCMDC-125046] | -31.32
O=C(NCCc1ccccc1)N(Cc1cccc(-c2ccc(CNCCc3ccccc3)cc2)c1)C1CCN(Cc2ccccc2)CC1 [TCMDC-140617] | 94.88
Cc1c(Oc2ccc(-n3ccnc3)cc2)ncnc1N1CCC2(CC1)CNCc1ccccc12 [TCMDC-137157] | 6.86
Cc1nc(N)nc(N)c1CCCOc1ccccc1Br [TCMDC-138069] | -36.44
COc1cc2nc(N3CCC(CNC(=O)c4ccc(-c5ccc(C#N)cc5)cc4)CC3)nc(N)c2cc1OC [TCMDC-138713] | 15.4
CC(=O)Nc1cccc(-c2cn(-c3ccc(OCc4cccc(F)c4)c(Cl)c3)c3ncncc23)c1 [TCMDC-135093] | -24.36
O=C(CSc1n[nH]c(-c2ccccc2Br)n1)c1c[nH]c2ccccc12 [TCMDC-123710] | 82.49
COc1ccc2nccc([C@@H](O)CN3CCC(NCc4cc5c(Cl)cccc5[nH]4)CC3)c2c1 [TCMDC-140695] | 48.39
CN1CCN(C(C(=O)NCc2cc(Cl)cc(Cl)c2)c2ccc(Nc3cccc(C(F)(F)F)c3)cc2)CC1 (stereo not drawn) [TCMDC-134698] | -89.62
O=C(NCCNc1ccnc(NCc2ccc(F)cc2)n1)c1cc2ccccc2s1 [TCMDC-133646] | -28.02
CN(C)c1ccc(CN2CCCC(CNC(=O)c3ccc(-c4cccc(C(F)(F)F)c4)s3)C2)cc1 (stereo not drawn) [TCMDC-134324] | 98.4
CCC[C@@H]([C@@H](CC(C)C)C(=O)N[C@@H](CCCCNC(=O)c1cccc(OC)c1)C(=O)Nc1nccs1)N(O)C=O [TCMDC-137305] | 57.38
O=C(CSc1nc(-c2ccccc2Cl)ns1)Nc1cccc(Cl)c1 [TCMDC-124548] | 67.64
CO/N=C(\C)c1ccc2c(c1)CCN(CCC1CCC(NC(=O)c3cccc(-c4noc(C)n4)c3)CC1)CC2 (stereo not drawn) [TCMDC-139923] | 19.53
O=C(/C=C/c1ccc([N+](=O)[O-])cc1)N1CCC(CCN2CCC(c3c[nH]c4ccccc34)CC2)CC1 [TCMDC-139940] | -27.66
Cc1[nH]c(C)c(-c2ccc(-c3ccccc3Cl)nc2)c(=O)c1Br [TCMDC-136157] | 75.71
Cc1cccc(CNc2nccc3[nH]c4ccccc4c23)c1 [TCMDC-136334] | -2.626
COc1ccc(Nc2nc(NCc3cccnc3)cc(-c3ccc(OC)cc3)n2)cc1 [TCMDC-133467] | 9.957
Cc1ccccc1C1CCN(C2CCC(NC(=O)/C=C/c3c(F)ccc(F)c3F)CC2)CC1 (stereo not drawn) [TCMDC-133512] | -94.66
O=C(Nc1ccc(CCNCc2ccccc2)cc1)Nc1ccc(OC(F)(F)F)cc1 [TCMDC-141914] | -0.1841
CN1CCN(CCCN(Cc2ccc(-c3cccc(CNC4CCCC4)c3)cc2)C(=O)Nc2ccccc2)CC1 [TCMDC-140605] | 107.6
